Reference: PubChem BioAssay AID1159602 (The Scripps Research Institute Molecular Screening Center, 2016)
Screen size: about 22,000 compounds; about 220 (1%) were called active. Rule as the data show it: active = inhibition above about 35%; inactive = the rest. For the sample, actives were picked, then their nearest neighbours and some compounds at random.

Molecular target: Mitogen-activated protein kinase kinase kinase 5 (Homo sapiens) (UniProt Q99683)
Experiment: ASK1 kinase inhibitors, primary screen, biochemical, AlphaScreen (AID 1159602);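 also: 0% = median of compound wells and 100% = no enzyme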
Details: AlphaScreen MKK6 phosphorylation by ASK1, luminescence; at 7.44 µM; active compounds read high

Mitogen-activated protein kinase kinase kinase 5 (Homo sapiens), sequence (Q99683 whole entry, looked up): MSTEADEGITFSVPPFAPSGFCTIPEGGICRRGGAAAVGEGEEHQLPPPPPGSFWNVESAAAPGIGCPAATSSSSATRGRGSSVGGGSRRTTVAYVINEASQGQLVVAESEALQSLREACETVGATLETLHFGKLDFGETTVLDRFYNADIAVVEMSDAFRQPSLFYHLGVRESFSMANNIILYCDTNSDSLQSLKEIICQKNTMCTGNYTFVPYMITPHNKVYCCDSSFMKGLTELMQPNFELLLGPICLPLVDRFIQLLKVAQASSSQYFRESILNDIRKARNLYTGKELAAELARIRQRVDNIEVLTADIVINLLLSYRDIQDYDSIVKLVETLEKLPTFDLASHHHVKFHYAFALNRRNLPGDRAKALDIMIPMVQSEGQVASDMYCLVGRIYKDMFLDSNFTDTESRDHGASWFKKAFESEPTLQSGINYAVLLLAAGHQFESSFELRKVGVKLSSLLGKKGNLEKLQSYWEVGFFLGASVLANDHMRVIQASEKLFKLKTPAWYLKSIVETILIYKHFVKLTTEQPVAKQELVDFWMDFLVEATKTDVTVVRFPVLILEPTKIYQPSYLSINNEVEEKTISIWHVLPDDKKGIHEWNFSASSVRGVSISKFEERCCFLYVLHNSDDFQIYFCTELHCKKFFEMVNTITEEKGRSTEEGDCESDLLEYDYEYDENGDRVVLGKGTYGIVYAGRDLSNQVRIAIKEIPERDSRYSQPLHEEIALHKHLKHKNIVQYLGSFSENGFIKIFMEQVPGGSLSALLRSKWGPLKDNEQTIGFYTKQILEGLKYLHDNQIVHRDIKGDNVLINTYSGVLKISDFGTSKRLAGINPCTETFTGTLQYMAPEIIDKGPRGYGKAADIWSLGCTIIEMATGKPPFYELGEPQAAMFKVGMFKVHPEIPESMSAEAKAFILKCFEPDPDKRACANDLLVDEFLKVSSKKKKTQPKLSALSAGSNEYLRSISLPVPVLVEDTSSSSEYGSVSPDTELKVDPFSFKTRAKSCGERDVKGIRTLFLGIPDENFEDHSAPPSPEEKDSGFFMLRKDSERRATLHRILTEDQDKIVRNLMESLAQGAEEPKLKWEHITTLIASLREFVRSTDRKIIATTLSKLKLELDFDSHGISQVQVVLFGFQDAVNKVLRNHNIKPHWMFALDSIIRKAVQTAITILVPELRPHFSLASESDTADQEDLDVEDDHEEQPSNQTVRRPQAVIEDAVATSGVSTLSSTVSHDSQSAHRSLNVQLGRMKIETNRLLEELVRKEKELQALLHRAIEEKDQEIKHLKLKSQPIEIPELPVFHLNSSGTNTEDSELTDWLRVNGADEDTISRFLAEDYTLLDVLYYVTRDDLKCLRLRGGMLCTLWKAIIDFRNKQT

| SMILES | inhibition |
| --- | --- |
| FC(F)(F)c1cnc(Nc2ccc(N3CCOCC3)cc2)cc1-n1ncc2ccccc21 | -0.62% (inactive) |
| c1ccc(OCCNc2nc(N3CCC(N4CCOCC4)CC3)nc3c2ncn3-c2ccccc2)cc1 | 8.08% (inactive) |
| Cn1nccc1-c1cc(F)cc(-c2ccnc(Nc3ccc(-n4cnc(N5CCOCC5)n4)cc3)n2)c1 | 21.1% (inactive) |
| O=C1CCCN1CCCNc1nc(-c2ccccc2)nc2nc[nH]c12 | -3.38% (inactive) |
| c1ccc(Oc2ccc(Nc3nc(Nc4ccccn4)nc4c3ncn4-c3ccsc3)cc2)cc1 | 2.93% (inactive) |
| c1nc(NC2CC2)c2[nH]c(N3CCC(N4CCOCC4)CC3)nc2n1 | -10.6% (inactive) |
| COc1cc(-c2cn[nH]c2)ccc1C(=O)NCCc1cccs1 | 15.3% (inactive) |
| FC(F)(F)c1cccc(CNc2nc(N3CCOCC3)nc3c2ncn3-c2ccsc2)c1 | 8.31% (inactive) |
| CC(C)n1cnc2c(Nc3ccc(N4CCOCC4)cc3)nc(NC3CCC(O)CC3)nc21 (stereo not given) | 6.93% (inactive) |
| FC(F)(F)c1cccc(CNc2ncnc3nc(N4CCOCC4)[nH]c23)c1 | -25.3% (inactive) |
| CN(C)c1cccc(Nc2nc3ccc(C(=O)Nc4ccc(N5CCOCC5)cc4)cc3s2)c1 | 29% (inactive) |
| COc1cc(NC(=O)c2ccnc(N3CCC(N4CCOCC4)CC3)c2)cc(OC)c1OC | 1.9% (inactive) |
| CN1CCN(c2nc(C3COc4ccccc4O3)nc3ccc(-c4cn[nH]c4)cc23)CC1 (stereo not given) | 41.7% (active) |
| CC(=O)Nc1ccc(Nc2nc(N3CCc4ccccc4C3)nc3c2ncn3C(C)C)cc1 | 14% (inactive) |
| O=C(NCc1ccccc1)c1cnc(NCc2ccc3c(c2)OCO3)s1 | -19.1% (inactive) |
| CC(C)C[C@H](O)C(=O)NC1CCC(Nc2ccc3[nH]ncc3c2)CC1 (stereo not given in full) | -17% (inactive) |
| Cc1cc(NCc2nc3ccccc3[nH]2)nc(N2CCOCC2)n1 | -7.53% (inactive) |
| Nc1nc(NCc2nc3ccccc3[nH]2)cc(N2CCN(Cc3ccc4c(c3)OCO4)CC2)n1 | 1.22% (inactive) |
| O=C(NC1CC1)c1ccc(-c2ccc(C(=O)NCc3cccc(C(F)(F)F)c3)s2)cc1 | 4.99% (inactive) |
| O=C(c1cccnc1)N1CCCC(Nc2ccc3[nH]ncc3c2)C1 (stereo not given) | -32% (inactive) |
| COc1cc2nc(N3CCN(c4ccccn4)CC3)nc(NCc3nc4ccccc4[nH]3)c2cc1OC | -8.78% (inactive) |
| COc1ccc(-c2cnc3ccc4ccccc4c3c2)cc1 | -3.77% (inactive) |
| Cc1cccc(CC(=O)Nc2cnn(-c3cccc(-c4nn[nH]n4)c3)c2)c1 | 1.78% (inactive) |

| SMILES | inhibition |
| --- | --- |
| c1cn(-c2ccc(Nc3nc4ncnc(NC5CC5)c4[nH]3)cc2)cn1 | 18.6% (inactive) |
| COc1ccc(CCNc2cc(Nc3cc(OC)c(OC)c(OC)c3)nc(N)n2)cc1 | -1.19% (inactive) |
| O=C(Nc1ccc(Oc2ccccc2)cc1)c1cncc(-c2ccc(C(=O)NC3CC3)cc2)c1 | 9.5% (inactive) |
| COc1ccc(-c2nc(Nc3cc(OC)c(OC)c(OC)c3)c3ncn(C(C)C)c3n2)cc1 | 9.01% (inactive) |
| FC(F)(F)c1ccc(Cn2cnc3c(NC4CCN(Cc5ccccc5)CC4)nc(Nc4nccc5ccccc45)nc32)cc1 | 7.54% (inactive) |
| COc1cc(Nc2ncnc3c2nc(N2CCN(Cc4ccc5c(c4)OCO5)CC2)n3C(C)C)cc(OC)c1OC | 10.6% (inactive) |
| CCN(CC)C(=O)C1CCCN(c2nc(NCc3cccc(C(F)(F)F)c3)c3cc(OC)c(OC)cc3n2)C1 (stereo not given) | 3.43% (inactive) |
| O=C(Cc1cn(-c2ccc(N3CCC(N4CCOCC4)CC3)nn2)c2ccccc12)NCCCN1CCCC1=O | -20.2% (inactive) |
| Cc1[nH]ncc1-c1ccc(NC(=O)CCc2ccccc2)cc1 | 1.62% (inactive) |
| CC(C)N(CCNc1nc(Nc2ccccc2)nc2c1ncn2C(C)C)C(C)C | 6.04% (inactive) |
| O=C(Nc1ccc(N2CCOCC2)cc1)c1cccc(N2CCC(N3CCOCC3)CC2)n1 | 13.2% (inactive) |
| O=C(NCc1nc2ccncc2[nH]1)c1c(F)cccc1F | -12.1% (inactive) |
| CCCNC(=O)c1cncc(-c2ccccc2)c1 | -0.96% (inactive) |
| c1ccc(CCNc2nccc(Nc3ccncn3)n2)cc1 | 1.01% (inactive) |
| FC(F)(F)c1ccc(Cn2cnc3c(NCc4cccc(C(F)(F)F)c4)nc(Nc4ccc(N5CCOCC5)cc4)nc32)cc1 | 12.8% (inactive) |
| CN(C)c1cccc(Nc2ncc(C(=O)Nc3ccc4c(c3)OCO4)s2)c1 | 24.2% (inactive) |
| Cc1cnc(N2CCc3ccccc3C2)nc1NCCN(C(C)C)C(C)C | -16.8% (inactive) |
| CCN(CC)C(=O)C1CCCN(c2nc(Nc3ccc(NC(C)=O)cc3)c3ncn(C4CCCCC4)c3n2)C1 (stereo not given) | -11% (inactive) |
| O=C(NCCN1CCOCC1)c1cccc(-n2ncc3cc(Nc4ccccc4F)ccc32)n1 | -7.35% (inactive) |
| Cc1cc(NC2CC2)nc(NCCCN2CCCC2=O)n1 | 7.09% (inactive) |
| CC(=O)Nc1ccc(NC(=O)c2csc(N3CCC(N4CCOCC4)CC3)n2)cc1 | 14.1% (inactive) |
| c1cnc(Nc2nc(NC3CC3)c3[nH]cnc3n2)cn1 | -8.13% (inactive) |
